Results taken from PubChem BioAssay (NCI).
About 79,000 compounds went through this panel and 15% of them were active in at least one assay; those are over-represented in the sample as a whole. Activity calls are given as the source filed them. Rule as the data show it: active = growth inhibition above about 70%; inactive = the rest.

How the values were obtained:
[1] = NCI Yeast Anticancer Drug Screen. Data for the rad52 strain (AID 147);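 also: 0% = growth of vehicle-treated control cultures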; conditions: S. cerevisiae rad52 mutant growth inhibition, stronger effect = higher value
Outline: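 Inhibition of yeast growth, referenced to vehicle controls, was the measured output for a strain with defective DNA damage repair.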

[2] = NCI Yeast Anticancer Drug Screen. Data for the wt1 strain (AID 149);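 also: 0% = growth of vehicle-treated wt1 cultures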; conditions: S. cerevisiae wt1 strain (SPY 50644) growth inhibition, stronger effect = higher value
Outline: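 Compounds are added to wt1 yeast cultures. Growth is then measured. Inhibition is expressed relative to vehicle-treated controls.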

[3] = NCI Yeast Anticancer Drug Screen. Data for the rad50EPP+ strain (AID 151);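 also: 0% = growth of vehicle-treated control cultures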; conditions: S. cerevisiae rad50 mutant strain, stronger effect = higher value
Outline: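 Genetically defined yeast (rad50EPP+, DNA damage repair alteration) is grown with compound, and inhibition of growth is expressed relative to vehicle-treated controls.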

[4] = NCI Yeast Anticancer Drug Screen. Data for the mgt1 strain (AID 153); conditions: S. cerevisiae mgt1 mutant growth inhibition, stronger effect = higher value
Outline: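 In the mgt1 strain, test compounds were added and growth inhibition was determined relative to vehicle-treated controls.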

[5] = NCI Yeast Anticancer Drug Screen. Data for the rad50 strain (AID 155);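 also: 0% = growth of vehicle-only cultures of the same strain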; conditions: S. cerevisiae rad50 strain growth inhibition, stronger effect = higher value
Outline: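 Inhibition values express reduced yeast growth in compound-treated cultures relative to vehicle-treated controls.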

[6] = NCI Yeast Anticancer Drug Screen. Data for the mec2-1 strain (AID 157); conditions: S. cerevisiae mec2-1 strain, stronger effect = higher value
Outline: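 Each compound was tested on mec2-1 yeast, a strain altered in DNA damage repair or cell cycle control. Growth inhibition is reported relative to vehicle.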

[7] = NCI Yeast Anticancer Drug Screen. Data for the rad14 strain (AID 159);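 also: 0% = growth of vehicle-treated control cultures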; conditions: S. cerevisiae rad14 strain growth inhibition, stronger effect = higher value
Outline: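 A mutant yeast strain defective in DNA damage repair is treated with compound; inhibition of its growth is scored against untreated, vehicle-exposed cultures.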

[8] = NCI Yeast Anticancer Drug Screen. Data for the sgs1 mgt1 strain (AID 161);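 also: 0% = growth of cultures given vehicle only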; conditions: S. cerevisiae sgs1 mgt1 strain, stronger effect = higher value
Outline: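 Read-out: growth inhibition vs vehicle controls. Cells: mutant yeast strain deficient in DNA damage repair.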

[9] = NCI Yeast Anticancer Drug Screen. Data for the CLN2oe strain (AID 163);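 also: 0% = growth of vehicle-only control cultures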; conditions: S. cerevisiae CLN2oe strain, stronger effect = higher value
Outline: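 First, the altered yeast strain was treated with each compound; second, its growth was measured; finally, inhibition was derived by comparison with vehicle controls.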

[10] = NCI Yeast Anticancer Drug Screen. Data for the cln2 rad14 strain (AID 165);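 also: 0% = growth equal to vehicle treated cultures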; conditions: S. cerevisiae cln2 rad14 strain, stronger effect = higher value
Outline: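 Test compounds were added to cln2 rad14 yeast cultures; inhibition of growth was then determined by comparison with vehicle treatment.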

[11] = NCI Yeast Anticancer Drug Screen. Data for the bub3 strain (AID 167); conditions: S. cerevisiae bub3 mutant strain, stronger effect = higher value
Outline: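 Steps: expose the mutant yeast strain to compound; grow alongside vehicle-treated cultures; measure growth; express inhibition against the vehicle cultures.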

[12] = NCI Yeast Anticancer Drug Screen. Data for the wt2 strain (AID 169);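 also: 0% = growth of vehicle-treated yeast cultures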; conditions: S. cerevisiae wt2 strain growth inhibition, stronger effect = higher value
Outline: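 The panel's yeast strains carry defined changes in DNA repair or cell cycle genes. Each strain is grown with compound, and growth loss is scored relative to vehicle.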

[13] = NCI Yeast Anticancer Drug Screen. Data for the mlh1 strain (AID 171);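 also: 0% = growth of vehicle-treated control cultures of the same strain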; conditions: S. cerevisiae mlh1 strain growth inhibition, stronger effect = higher value
Outline: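 Inhibition values reflect reduced yeast growth in the presence of compound, referenced to vehicle controls, using a strain chosen for its alteration in DNA repair or cell cycle control.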

[14] = NCI Yeast Anticancer Drug Screen. Data for the mlh1 rad18 strain (AID 175); conditions: S. cerevisiae mlh1 rad18 strain growth inhibition, stronger effect = higher value
Outline: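 Inhibition values reflect reduced growth of mutant yeast versus vehicle-treated controls following compound exposure; the mutations affect DNA damage repair.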

[15] = NCI Yeast Anticancer Drug Screen. Data for the rad18 strain (AID 177); conditions: S. cerevisiae rad18 mutant growth inhibition, stronger effect = higher value
Outline: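 Steps: expose repair-mutant yeast to compound; measure growth; express as inhibition relative to vehicle control.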

[16] = at 5.0 µM (retest, dose inferred, filed as 0.5)
[17] = at 50.0 µM (retest, dose inferred, filed as 5.0)

Measured: growth inhibition

Cc1c2cc[n+](CCO)cc2c(C)c2c1[nH]c1ccc(O)cc12
inactive: [1]; at 1.2 µM 25% | [1]; at 3.7 µM 53% | [2]; at 1.2 µM 8% | [2]; at 3.7 µM 12% | [2]; at 11.0 µM 1% | [2]; at 33.0 µM 11% | [2]; at 100.0 µM 13% | [3]; at 1.2 µM 25% | [3]; at 3.7 µM 57% | [3]; at 11.0 µM 59% | [3]; at 33.0 µM 68% | [4]; at 1.2 µM 22% | [4]; at 3.7 µM 26% | [4]; at 11.0 µM 28% | [4]; at 33.0 µM 35% | [4]; at 100.0 µM 45% | [5]; at 1.2 µM 35% | [5]; at 3.7 µM 68% | [5]; [16] 47% | [6]; at 1.2 µM 22% | [6]; at 3.7 µM 28% | [6]; [16] 15% | [6]; at 11.0 µM 30% | [6]; at 33.0 µM 48% | [6]; [17] 36% | [6]; at 50.0 µM 36.7% | [6]; at 100.0 µM 52% | [7]; at 1.2 µM 4% | [7]; at 3.7 µM 9% | [7]; at 11.0 µM 3% | [7]; at 33.0 µM 19% | [7]; at 100.0 µM 29% | [8]; [16] 12% | [8]; [17] 35% | [8]; at 50.0 µM -1.6% | [9]; at 1.2 µM -11% | [9]; at 3.7 µM -32% | [9]; at 11.0 µM -17% | [9]; at 33.0 µM -9% | [9]; at 100.0 µM 3% | [10]; [16] 13% | [10]; [17] 15% | [10]; at 50.0 µM 7.55% | [11]; at 1.2 µM 6% | [11]; at 3.7 µM 9% | [11]; [16] 7% | [11]; at 11.0 µM 10% | [11]; at 33.0 µM 24% | [11]; [17] 33% | [11]; at 50.0 µM 1.35% | [11]; at 100.0 µM 28% | [12]; at 1.2 µM -8% | [12]; at 3.7 µM -6% | [12]; at 11.0 µM -4% | [12]; at 33.0 µM -9% | [12]; at 100.0 µM -10% | [13]; at 1.2 µM 25% | [13]; at 3.7 µM 32% | [13]; at 11.0 µM 41% | [13]; at 33.0 µM 42% | [13]; at 100.0 µM 47% | [14]; [16] 13% | [14]; [17] 36% | [15]; at 1.2 µM 20% | [15]; at 3.7 µM 20% | [15]; at 11.0 µM 19% | [15]; at 33.0 µM 40% | [15]; at 100.0 µM 49%
active: [1]; at 11.0 µM 80% | [1]; at 33.0 µM 91% | [1]; at 100.0 µM 91% | [3]; at 100.0 µM 83% | [5]; at 11.0 µM 89% | [5]; at 33.0 µM 94% | [5]; [17] 93% | [5]; at 50.0 µM 80.5% | [5]; at 100.0 µM 95% | [14]; at 50.0 µM 72.6%
